This is a sample that favours compounds with a hit; in the whole collection about 2.3% have one here.
aSyn UTR inh = MLPCN primary screen, SNCA 5' untranslated region. actives 0.82% (n = 300,000). inhibition, % (tested at 7.5 µM). alpha-synuclein 5'UTR reporter, inhibitor activity; in the data active = inhibition above about 60%;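 note: H4 neuroglioblastoma cells stably carrying SNCA 5'UTR luciferase fusion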
Jurkat NFkB inh = lowers PMA/ionomycin-induced NF-kB signal in Jurkat cells; PMA/ionomycin-induced NF-kB luciferase reporter, luminescence; inhibition, % at 4 µM; actives 0.53% (n = 330,000); AID 435003; in the data active = inhibition above about 50%
697 NFkB inh = inhibitors of the PMA/ionomycin-induced NF-kB reporter in 697 B cells; 697 B-cell NF-kB luciferase reporter, 16 h; inhibition, % at 4 µM; AID 435022; actives 0.33% (n = 330,000); in the data active = inhibition above about 35%
Gli-Sufu antag = Gli-Sufu pathway antagonism; inhibition, % at 5 µM; actives 0.74% (n = 340,000); AID 588413; Sufu-KO-LIGHT fibroblasts, Gli luciferase reporter luminescence;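 active = inhibition above about 55%, limit read from the data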
Shn3 3UTR inh = inhibitors of Schnurri-3 3'UTR reporter in osteoblasts; Clone20 osteoblast Shn3 3'UTR firefly luciferase, 24 h; inhibition, % at 12.5 µM; actives 0.52% (n = 360,000);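 active = mean inhibition of at least 75% with every replicate also reaching 75%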
TAG inh = triacylglycerol accumulation inhibition. AID 651582. actives 0.66% (n = 230,000). inhibition, % at 12.5 µM. H9c2 cells, Nile Red lipid (TAG) fluorescence; cells loaded with 200 µM oleic acid;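 active = pattern-corrected inhibition of lipid staining of at least 50% with the nuclear-stain viability signal not falling by more than 50%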
Jurkat NFkB conf = inhibitors of the PMA/ionomycin-induced NF-kB reporter in Jurkat cells, retest | shares compounds with Jurkat NFkB inh | Jurkat NF-kB luciferase, 16 h | inhibition, % at 4 µM | actives 27% (n = 2,700);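 active = inhibition reaching about 45% at 4 µM in either replicate, limit read from the data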
Of the large screens only hits and unclear results are named; the others gave an inactive call (follow-up assays come after a bar, where shown); ! = not confirmed by another sample.

COc1cccc(OC)c1-c1nnc(-c2cn(C)c3ccccc23)o1	none
Cc1cc(C)n2nc(C(=O)Nc3ccc4c(c3)OCO4)cc2n1	none (no result: TAG inh) | Jurkat NFkB conf inactive
Cc1nc(-c2ccccc2)sc1-c1ccn[nH]1	none | Jurkat NFkB conf inactive
CCOC(=O)N(C)[C@H]1C[C@H]2c3[nH]c4ccccc4c3CCN2C[C@H]1[C@H](C)O	none (no result: aSyn UTR inh, Jurkat NFkB inh, 697 NFkB inh, Gli-Sufu antag, TAG inh)
O=C(CN(Cc1ccc(Br)cc1)S(=O)(=O)c1ccccc1)NCc1cccnc1	none
CC1(C)CC2(CCCN3C(=O)CSC32)CCS1 (stereo not drawn)	none
O=C(CCN1CCOCC1)N1CCc2c([nH]c3ccccc23)C1c1cccc(Cl)c1 (stereo not drawn)	none
CN1CCN(c2ccc(-c3cccc(NC(=O)COc4ccc(Cl)cc4Cl)c3)nn2)CC1	none | Jurkat NFkB conf inactive
CCOC(=O)C1CCCN(C(=O)c2cnn3c(C(F)(F)F)cc(-c4ccccc4)nc23)C1 (stereo not drawn)	none (no result: TAG inh)
COc1ccc([C@H]2CC(=O)C=C(c3c(OC)cccc3OC)C2)cc1	Jurkat NFkB inh 57 (no result: aSyn UTR inh, TAG inh) | Jurkat NFkB conf 51
Cc1nc(-c2ccccc2)sc1-c1ccnn1C	none
CN(c1ccc(-c2csc(NC(=O)C3CC(=O)N(Cc4ccco4)C3)n2)cc1)S(C)(=O)=O (stereo not drawn)	none (no result: aSyn UTR inh)
CCN1C=CC(=C2C(=O)c3ccccc3C2=O)C=C1	aSyn UTR inh 96, Jurkat NFkB inh 54, Gli-Sufu antag 59, Shn3 3UTR inh inconclusive (no result: TAG inh) | Jurkat NFkB conf 45
Cc1ccc(OCc2ccccc2Br)c([N+](=O)[O-])n1	none (no result: TAG inh)
CSCCC(NC(=O)c1ccco1)C(=O)N1CCCCCCC1 (stereo not drawn)	none
CCC1CCCCN1S(=O)(=O)c1ccc2c(c1)CCN2C(=O)C1CCC1 (stereo not drawn)	none
O=C(CSCc1ccc(Cl)cc1Cl)Nc1ccc(O)cc1C(=O)O	none (no result: TAG inh)
Cc1[nH]n(-c2ccccc2)c(=O)c1/C=N/Nc1nncc(-c2ccccc2)n1	aSyn UTR inh 91, Jurkat NFkB inh 55, Gli-Sufu antag 85 (no result: TAG inh) | Jurkat NFkB conf inactive
CN(C)c1ccc(/C=C/c2ccc3ccccc3[n+]2C)cc1	Jurkat NFkB inh 93, Gli-Sufu antag 87 (no result: TAG inh) | Jurkat NFkB conf 66
COc1ccc(NC(=O)C(c2ccc(C)cc2)N(C)C(=O)c2ccc(=O)[nH]c2)cc1 (stereo not drawn)	none (no result: TAG inh)
O=C(Nc1ccc2c(c1)OCO2)c1ccc(Cl)cc1Cl	none | Jurkat NFkB conf inactive
Cc1ccc(-n2nnc(-c3cc4ccccc4n3C)n2)cc1	none | Jurkat NFkB conf inactive
CC(=O)c1c(C)nc2ccccc2c1N	none
O=C(OCc1ccccc1)N1CCC2CC1c1cc(N3CCCCC3)ccc12 (stereo not drawn)	none (no result: aSyn UTR inh, Jurkat NFkB inh, 697 NFkB inh)
CCOC(=O)c1c(NC(=O)N/N=C/c2ccc(O)c(OC)c2)sc(C(C)=O)c1C	Jurkat NFkB inh 58 (no result: Gli-Sufu antag, Shn3 3UTR inh, TAG inh) | Jurkat NFkB conf inactive
CCOC(=O)c1[nH]c(C)c(C(=O)Nc2ccc(C)c(Cl)c2)c1C	none (no result: TAG inh)
CCOC(=O)c1c(NC(=O)N/N=C/c2ccccc2OCC)sc(C(C)=O)c1C	none (no result: Jurkat NFkB inh, 697 NFkB inh, TAG inh)
Cc1ccc2c(c1)N(CC(=O)N1CCCCC1)C(=O)C(C)O2 (stereo not drawn)	none (no result: TAG inh)
COc1ccccc1C(=O)N1CCN(c2cccc(C(F)(F)F)c2)CC1	Jurkat NFkB inh 66 | Jurkat NFkB conf inactive
C/C(=N\N1CCN(Cc2ccccc2Cl)CC1)c1ccc([N+](=O)[O-])cc1	Jurkat NFkB inh 51 (no result: Shn3 3UTR inh) | Jurkat NFkB conf inactive
CCO[C@H]1OC(C(=O)N2CCOCC2)=C[C@@H](c2coc3ccccc3c2=O)[C@@H]1CCCO	none
COc1cc(SC)ccc1C(=O)NC(C)C	none
Cc1nonc1NC(=O)CSc1nnc(-c2ccoc2C)n1-c1cccc(Cl)c1	none
Cc1cccc(Sc2ccc([N+](=O)[O-])cc2[N+](=O)[O-])n1	none
COc1ccc(NC(=O)Nc2nc(C(N)C3CCCCC3)cs2)cc1 (stereo not drawn)	none (no result: aSyn UTR inh, Jurkat NFkB inh, 697 NFkB inh, Gli-Sufu antag)
Cc1noc(C)c1CSc1nc2ccccc2c(=O)n1-c1ccccc1	Jurkat NFkB inh 54 | Jurkat NFkB conf inactive
Cc1ccc(N/N=C(\C#N)C(=N)N2CCCCCC2)cc1	none | Jurkat NFkB conf inactive
CCN(CC)S(=O)(=O)c1ccc(NC(=O)c2ccc(CN3CCOCC3)cc2)cc1	Jurkat NFkB inh 58 (no result: TAG inh) | Jurkat NFkB conf 58
CCOc1cc(C2NC(=O)NC(c3ccccc3)=C2C(=O)c2ccccc2)c(Br)cc1OCC(=O)O (stereo not drawn)	none
Cc1ccc(C)c(CSc2nnc(-c3cccnc3)n2N)c1	none (no result: TAG inh)
O=C(Nc1ccc(N2CCOCC2)cc1)c1cccc(S(=O)(=O)N2CCCCC2)c1	none

Assay outcomes (PubChem)
